The values that follow come from PubChem BioAssay AID1076 (NMMLSC, 2008).

The nature of this experiment: cytotoxicity in LNCaP prostate cells – cell-based, cell event count, single point, cytotoxicity control for prostate differentiation activator project, confirmation (AID 1076).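 Also: counts scatter-gated live cells after medium removal discards detached dead cells.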 As to conditions: LNCaP cell loss, flow cytometry event count, 4 d, stronger effect = lower value.

Calls of active or inactive are those of the source.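 The calls were made as follows: active = cell event count below 40, meaning activity score above 60 where score is 100 minus count; inactive = the rest.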

On to `CCc1ccc(-c2nc(CN3CCC(C(=O)NCCc4ccc(OC)c(OC)c4)CC3)c(C)o2)cc1`, for which the cell event count (at 100 µM) was 17 (inactive) and the cell event count (event count, at 10 µM) stood at 204.
For `Cc1ccccc1-c1nc(CN2CCC(C(=O)NCCCN3CCCC3)CC2)c(C)o1` the same measures were 20 (inactive) and 65.
On to `O=S(=O)(Nc1cccc2ncccc12)c1cccs1`, for which the cell event count is, setting by setting: (at 100 µM) 42 (inactive); (event count, at 10 µM) 78.5.
For `Cn1c(=O)cc(SCC(=O)NCCCN2CCN(c3ccccc3F)CC2)c2ccccc21` the same measures were 166 (inactive) and 210.
As for `Cc1cc(O)c(-c2cc(C(=O)Nc3ccc(S(=O)(=O)N4CCOCC4)cc3)[nH]n2)cc1C`, the cell event count reads like this: (at 100 µM) 36 (inactive); (event count, at 10 µM) 86.
As to `CC(C)(C)C1CCc2onc(C(=O)Nc3cnn(Cc4ccc(F)cc4)c3)c2C1` (centres undefined), the cell event count is, setting by setting: (at 100 µM) 66 (inactive); (event count, at 10 µM) 242.
For the compound `O=C(Cn1ccc2ccccc2c1=O)NCCC(=O)N1CCN(c2cccc(C(F)(F)F)c2)CC1`, the cell event count reads like this: (at 100 µM) 232 (inactive); (event count, at 10 µM) 258.
With `COC(=O)C1=C(C)N=c2s/c(=C/c3cccs3)c(=O)n2C1c1cccs1` (centres undefined), the cell event count by setting is: (at 100 µM) 125 (inactive); (event count, at 10 µM) 320.
For `Cc1cc(=O)n2nc(N3CCCC3C(=O)NCc3ccccn3)sc2n1` (centres undefined), the cell event count by setting is: (at 100 µM) 101 (inactive); (event count, at 10 µM) 61.
Take `CCN1CCCC1CNC(=O)c1cc2c(-c3ccc(Cl)cc3)nn(C)c2s1` (centres undefined): the cell event count runs as follows: (at 100 µM) 14 (inactive); (event count, at 10 µM) 88.5.
Take `COc1ccc(N2CCN(CCCNC(=O)c3cc4sccc4n3C)CC2)cc1`: the cell event count is, setting by setting: (at 100 µM) 161 (inactive); (event count, at 10 µM) 251.
As to `CN(C)CCCN1c2ccccc2CCc2ccc(Cl)cc21`, the cell event count reads like this: (at 100 µM) 43 (inactive); (event count, at 10 µM) 74.
With `Cc1ccc(-c2noc(CCC(=O)NC3CCN(Cc4ccccc4)CC3)n2)cc1`, the cell event count reads like this: (at 100 µM) 9 (active); (event count, at 10 µM) 77.5.
The corresponding values for `Cc1ccc(CN2CCSc3ccc(C(=O)N4CCN(c5ncccn5)CC4)cc32)cc1` are 129 (inactive) and 266.
With `COc1ccc(CCn2c(=N)c(C(=O)NCc3ccco3)cc3c(=O)n4ccccc4nc32)cc1`, the cell event count by setting is: (at 100 µM) 32 (inactive); (event count, at 10 µM) 225.
Take `O=C(Cn1cnc2ccccc2c1=O)NCCC(=O)N1CCN(c2ccccc2)CC1`: the cell event count runs as follows: (at 100 µM) 158 (inactive); (event count, at 10 µM) 190.
As to `CCCS(=O)(=O)N1CCCC(C(=O)NCCCN2CCN(c3ccc(F)cc3)CC2)C1` (centres undefined), the cell event count is 49 (inactive) (at 100 µM) and 47 (event count, at 10 µM).
For `COc1ccccc1NC(=O)c1nc[nH]c1C(=O)Nc1ccccc1OC`, the cell event count reads like this: (at 100 µM) 103 (inactive); (event count, at 10 µM) 257.
Take `COc1ccc(OC)c(N=Cc2c(O)[nH]c3ccccc23)c1`: the cell event count by setting is: (at 100 µM) 207 (inactive); (event count, at 10 µM) 112.
In the case of `O=C(CCNC(=O)Cn1ccc2ccccc2c1=O)NCCCN1CCN(c2ccc(F)cc2)CC1`, the cell event count was 156 (inactive) (at 100 µM) and 91.5 (event count, at 10 µM).
For `Cc1cccc(-c2nc(CN3CCCC(C(=O)NC4CCCCCC4)C3)c(C)o2)c1` (centres undefined) the same measures were 17 (inactive) and 222.
The corresponding values for `Cn1c(=O)cc(OCC(=O)NCCCN2CCN(c3cccc(Cl)c3)CC2)c2ccccc21` are 10 (inactive) and 280.
With `CCOc1cccc(-c2nnc3n2N=C(c2cc(OC)ccc2OC)CS3)c1`, the cell event count by setting is: (at 100 µM) 3 (inactive); (event count, at 10 µM) 136.
As for `Cc1oc(-c2cccc(Cl)c2)nc1CN1CCCC(C(=O)NC(C)c2ccc3c(c2)OCCO3)C1` (centres undefined), the cell event count was 9 (inactive) (at 100 µM) and 136 (event count, at 10 µM).
As for `COc1cc2nc(N3CCN(C(=O)C4COc5ccccc5O4)CC3)nc(N)c2cc1OC` (centres undefined), the cell event count (at 100 µM) was 5 (inactive) and the cell event count (event count, at 10 µM) came out at 124.
Turning to `Cc1cc(N2C(=O)C3C4C=CC(C4)C3C2=O)ccc1Br` (centres undefined), the cell event count is, setting by setting: (at 100 µM) 272 (inactive); (event count, at 10 µM) 69.5.
Regarding `COc1ccc(CCNC(=O)C2CCCN(Cc3nc(-c4ccccc4C)oc3C)C2)cc1OC` (centres undefined), the cell event count (at 100 µM) is 12 (inactive) and the cell event count (event count, at 10 µM) came out at 190.
For the compound `Cc1noc(C)c1S(=O)(=O)N1CCC(C(=O)NCCN2CCC(C)CC2)CC1`, the cell event count (at 100 µM) was 300 (inactive) and the cell event count (event count, at 10 µM) came out at 188.
`CC1(C)CC(=O)c2cc(OCC(=O)NCCCN3CCN(c4ccccc4F)CC3)ccc2O1`: the cell event count is 11 (inactive) (at 100 µM) and 141 (event count, at 10 µM).
Regarding `CCN(CC)CCNC(=O)c1ccc(N2CCCCC2)c(NS(=O)(=O)c2ccc(C)cc2)c1`, the cell event count (at 100 µM) was 17 (inactive) and the cell event count (event count, at 10 µM) was found to be 197.
`CCc1ccc(-c2nc(CN3CCCC(C(=O)NCCc4ccc(OC)c(OC)c4)C3)c(C)o2)cc1` (centres undefined): the cell event count was 8 (inactive) (at 100 µM) and 144 (event count, at 10 µM).
The corresponding values for `Cc1cc(N2CCN(C)CC2)nc2ccc(NC(=O)c3ccc4c(c3)OCO4)cc12` are 57 (inactive) and 278.
As for `O=S1(=O)C=C(Sc2nc3ccccc3s2)c2ccccc21`, the cell event count (at 100 µM) is 39 (active) and the cell event count (event count, at 10 µM) was found to be 44.
For the compound `COc1ccc(-c2cc(C(F)(F)F)nc(N3CCN(C)CC3)n2)cc1`, the cell event count reads like this: (at 100 µM) 4 (inactive); (event count, at 10 µM) 102.
For `Cc1ccc(C(=O)/C=C/Nc2cccc(O)c2)cc1` the same measures were 17 (inactive) and 74.
In the case of `CCN1CCN(C(c2cccs2)C(C)NS(=O)(=O)c2ccc(Br)cc2)CC1` (centres undefined), the cell event count runs as follows: (at 100 µM) 17 (active); (event count, at 10 µM) 62.
Regarding `Cn1nc(-c2ccc(Cl)cc2)c2cc(C(=O)NCCCN3CCOCC3)sc21`, the cell event count (at 100 µM) is 33 (inactive) and the cell event count (event count, at 10 µM) was found to be 184.
For the compound `Cc1oc(-c2ccccc2F)nc1CN1CCC(C(=O)NCc2cccs2)CC1`, the cell event count is, setting by setting: (at 100 µM) 107 (inactive); (event count, at 10 µM) 214.
For `Cc1ccc2c(c1)c1c(n2CC(O)CNC(CO)(CO)CO)CCCC1` (centres undefined) the same measures were 70 (inactive) and 392.
For `O=c1c2ccccc2nnn1CSc1nnc2sc3ccccc3n12`, the cell event count (at 100 µM) was 141 (inactive) and the cell event count (event count, at 10 µM) is 143.
With `CCN(CC)CCCNC(=O)c1cc(-c2cccc(Cl)c2)on1`, the cell event count is, setting by setting: (at 100 µM) 170 (inactive); (event count, at 10 µM) 376.
For `COc1ccc(CCN2CCC(Nc3nc4ccccc4n3Cc3ccc(F)cc3)CC2)cc1`, the cell event count is 11 (inactive) (at 100 µM) and 728 (event count, at 10 µM).
